Our source for the z-score values is PubChem BioAssay.

Molecules are shown by their SMILES. Calls of active or inactive are those of the source.

Experiment [1] is described as follows: compound effects on lung adenocarcinoma cell viability – A549, calcein-AM fluorescence, 48 h, basal, profiling panel (AID 1162). The following applies: higher = more signal.
Experiment [2] can be described thus: compound effects on differentiated 3T3-L1 adipocyte viability – cell-based, 3T3-L1 adipocytes, calcein-AM fluorescence, 48 h, basal, profiling panel (AID 1163). As to conditions: 3T3-L1 adipocytes viability, higher = more signal.
Experiment [3] in a line: compound effects on hepatocellular carcinoma cell viability – HepG2, calcein-AM fluorescence, 48 h, basal, profiling panel (AID 1164). The following applies: higher = more signal.
The nature of experiment [4]: compound effects on multiple myeloma cell viability – MM1S, calcein-AM fluorescence, 48 h, basal, profiling panel (AID 1165). As to conditions: higher = more signal.
The nature of experiment [5]: calcein-AM signal in unstimulated myeloma cells – cell-based, calcein-AM fluorescence, 48 h, PK04 Diversity Set, profiling panel (AID 1166).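 Further: cells grown under basal conditions without added stimulus.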 The following applies: higher = more signal; RPMI8226 myeloma viability, calcein-AM fluorescence, 48 h unless noted.
Experiment [6] can be described thus: JC-1 mitochondrial signal, unstimulated HepG2 cells – cell-based, JC-1 fluorescence, 24 h, 100 nL compound, profiling panel (AID 1167). The following applies: HepG2 mitochondrial potential, higher = more signal.
Experiment [7] can be described thus: JC-1 mitochondrial signal, unstimulated adipocytes – cell-based, JC-1 fluorescence, 3T3-L1 adipocytes, 24 h, 100 nL compound, profiling panel (AID 1168). The following applies: JC-1 mitochondrial fluorescence; higher = more signal, called active from +8 up or from −8 down unless noted.
A short description of experiment [8]: JC-1 mitochondrial signal, unstimulated myeloma cells – cell-based, JC-1 fluorescence, RPMI8226, 24 h, 100 nL compound, profiling panel (AID 1169). The following applies: higher = more signal; RPMI8226 myeloma, JC-1 mitochondrial potential fluorescence, 24 h unless noted.
Experiment [9] in a line: JC-1 mitochondrial signal, unstimulated MM1S myeloma – cell-based, JC-1 fluorescence, 24 h, 100 nL compound, profiling panel (AID 1170). As to conditions: MM1S mitochondrial potential, higher = more signal.
Experiment [10] can be described thus: resazurin metabolic signal in A549 cells – cell-based, resazurin fluorescence, 24 h, PK04 Diversity Set, profiling panel (AID 1171). The following applies: A549 viability; higher = more signal, called active from +8 up or from −8 down unless noted. (The colour change of resazurin is a common sign of viable cells or microbes.)
Further: test concentration not given here.

Take `C[C@@H]1OC=C2[C@@H](O)[C@H]3O[C@H]3C(=O)[C@]23[C@H]1[C@H]1C2=C([C@@H](O)[C@H]4O[C@H]4C2=O)[C@@H]3O[C@@H]1C`: the z-score in experiment [1] was 0.304; in experiment [2], 0.441; in experiment [3], 0.0428; in [4], -0.297; in experiment [5], -0.594; in experiment [6], -0.888. For the same compound, the z-score is -0.3 (inactive) in [7], 0.0604 in experiment [8], 0.144 in experiment [9] and 0.703 (inactive) in experiment [10].

In the case of `CN1CCC(c2ccc(CO)cc2)=CC1c1cccs1` (stereo not given), the z-score in [1] is 0.368; in [2] it was -0.393; in experiment [3], -0.153; in experiment [4], -2.81; in [5] it was -0.157; in experiment [6], -1.28. The z-score is -0.581 (inactive) in [7], 0.554 in [8], -0.277 in experiment [9] and -0.103 (inactive) in experiment [10].

For the compound `CCOC(=O)[C@H]1CC=C2C(=O)Oc3ccccc3[C@@H]21`, the z-score was -0.961 in [1]; -0.214 in experiment [2]; -1.13 in [3]; -1.35 in experiment [4]; -0.132 in [5]; -0.417 in [6]. For the same compound, the z-score is 0.846 (inactive) in experiment [7], 0.979 in experiment [8], -1.08 in experiment [9] and 0.991 (inactive) in experiment [10].

On to `COC(=O)[C@H]1C(=O)c2ccccc2O[C@@](C(=O)OC)(c2ccccc2)[C@@H]1c1ccccc1`, for which the z-score is -0.513 in [1]; -0.328 in experiment [2]; 0.159 in experiment [3]; -1.16 in experiment [4]; -0.144 in experiment [5]; -0.598 in experiment [6]. In addition, the z-score was -0.31 (inactive) in experiment [7], -0.203 in experiment [8], 0.271 in experiment [9] and -0.002 (inactive) in experiment [10].

With `CCc1cc2c(nc1CC)CCN(CCC(C)=NOC)C2`, the z-score in experiment [1] was 0.151; in experiment [2] it was 0.504; in experiment [3] it was 0.0911; in [4], 0.69; in experiment [5] it was -2.14; in experiment [6], 2.55. The z-score is -1.37 (inactive) in experiment [7], 1.07 in [8], 0.196 in experiment [9] and -0.521 (inactive) in experiment [10].

As for `CCCc1cc2c(n1Cc1ccc(C)cc1)C(C)C1CN(C(=O)c3ccccc3)C(C)(C(=O)OC)C21` (stereo not given), the z-score was 0.345 in experiment [1]; -0.441 in experiment [2]; 1.11 in experiment [3]; -2.84 in experiment [4]; -4.73 in experiment [5]; 2.34 in [6]. Besides, the z-score is -0.268 (inactive) in experiment [7], 0.00271 in experiment [8], -1.59 in experiment [9] and -1.58 (inactive) in experiment [10].

Take `CCOC(=O)[C@H]1CC=C2C(=O)Oc3ccc(Br)cc3[C@@H]21`: the z-score is -2.46 in [1]; -0.556 in [2]; -2.35 in [3]; -2.9 in experiment [4]; -3.93 in experiment [5]; 1.36 in experiment [6]. In addition, the z-score in experiment [7] was 0.599 (inactive); in experiment [8] it was 0.407; in [9], 0.132; in [10] it was 0.234 (inactive).

As to `COC(=O)C1(C)C=C2C(=C(C)C(=O)C2C)CN1` (stereo not given), the z-score in experiment [1] is -1.32; in experiment [2] it was -0.254; in experiment [3], -1.21; in experiment [4], 0.224; in [5], -2.24; in experiment [6], -1.57. The z-score in experiment [7] is -0.482 (inactive); in experiment [8], 0.262; in [9], -0.221; in experiment [10], -1.62 (inactive).

For the compound `COC(=O)NCC=Cc1nc(CCC=CC(=O)O[C@H]2CC3CC(=O)O[C@@H](C=CCC(C)C)C[C@@H]4CC[C@H](C)[C@@H](C[C@@H](OC)C[C@H](C2)O3)O4)co1`, the z-score in [1] is -1.61; in [2] it was -0.804; in experiment [3], -1.29; in experiment [4] it was -2.61; in experiment [5], -2.97; in [6] it was 0.49. Besides, the z-score is 0.249 (inactive) in [7], -0.908 in experiment [8], -2.54 in experiment [9] and -4.04 (inactive) in [10].

In the case of `CN1CCC(c2ccc(CO)cc2)=CC1C1CC1` (stereo not given), the z-score was 0.169 in experiment [1]; -0.228 in experiment [2]; 0.061 in experiment [3]; -1.25 in experiment [4]; 0.0447 in experiment [5]; -0.851 in [6]. Besides, the z-score is -0.625 (inactive) in experiment [7], 0.604 in experiment [8], -0.409 in [9] and -0.374 (inactive) in experiment [10].

For `COC(=O)[C@@]1(Cc2ccccc2)[C@H]2c3cc(C(=O)N(C)C)[nH]c3C[C@H]2CN1C(=O)c1ccccc1`, the z-score in experiment [1] was -1.08; in experiment [2], -0.0276; in [3], -0.78; in experiment [4] it was 0.047; in [5], -0.458; in experiment [6], -0.592. The z-score is -0.562 (inactive) in experiment [7], 0.816 in experiment [8], -0.807 in [9] and 0.121 (inactive) in experiment [10].

Turning to `COC(=O)[C@@]1(Cc2ccccc2)[C@H]2c3cc(C(=O)N(C)C)n(C)c3C[C@H]2CN1C(=O)c1ccccc1`, the z-score in experiment [1] is -1.73; in experiment [2] it was -0.537; in experiment [3] it was -0.189; in [4], 0.0394; in experiment [5], -1.19; in [6], 0.0427. Also, the z-score was -0.078 (inactive) in experiment [7], -0.318 in experiment [8], -0.437 in experiment [9] and 0.0026 (inactive) in [10].

Turning to `CCCC=C(CCC)[C@@H](NP(=O)(c1ccccc1)c1ccccc1)c1ccccc1`, the z-score in experiment [1] was -0.0868; in experiment [2], -0.298; in [3], 0.559; in experiment [4], -0.687; in [5], -1.27; in [6], -1.95. Also, the z-score in experiment [7] was 0.21 (inactive); in experiment [8] it was 0.368; in experiment [9] it was -1.5; in [10] it was 1.82 (inactive).

Consider `COC(=O)[C@H]1[C@@H](O)[C@@]2(O)c3c(OC)cc(OC)cc3O[C@@]2(c2ccc(OC)cc2)[C@@H]1c1ccccc1`, for which the z-score in experiment [1] is -2.35; in experiment [2], -1.63; in [3], -2.23; in experiment [4], -3.46; in experiment [5], -3.35; in experiment [6], -2.69. Besides, the z-score was -0.0573 (inactive) in experiment [7], -0.727 in experiment [8], -1.19 in experiment [9] and -4.41 (inactive) in experiment [10].

As for `COc1cc2c(cc1O)C(C)N(C)CC2` (stereo not given), the z-score in experiment [1] is 1.22; in experiment [2], 1.01; in [3], 0.262; in [4] it was -0.853; in [5] it was 0.456; in experiment [6], 0.0836. The z-score in experiment [7] is 1.27 (inactive); in experiment [8], -0.663; in [9], 1.07; in experiment [10], 0.115 (inactive).

On to `O=P(c1ccccc1)(c1ccccc1)N1CC2(CC2)CC(O)(c2ccccc2)C1` (stereo not given), for which the z-score in [1] is -1.76; in [2] it was -0.388; in experiment [3], -1.15; in [4], -0.183; in experiment [5], -0.475; in experiment [6], -0.846. In addition, the z-score is -0.654 (inactive) in experiment [7], 0.232 in [8], -0.372 in experiment [9] and -0.488 (inactive) in experiment [10].
